Experimental findings from PubChem BioAssay (NCI) are described below.

Some test systems named below: SR leukemia; RPMI-8226 leukemia; OVCAR-8 ovarian; OVCAR-5 ovarian; OVCAR-4 ovarian; SK-OV-3 ovarian; IGROV1 ovarian; OVCAR-3 ovarian; NCI/ADR-RES ovarian.
Test in all cases: NCI-60 one-dose screen, 48 h (100 = growth as untreated, 0 = no growth, -100 = all killed)
What all share (conditions): 10 µM unless noted

SMILES strings stand for the structures. About 83,000 compounds went through this panel and 20% of them were active in at least one assay; those are over-represented in the sample as a whole.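 The test compound was applied at a single concentration to cells in 96-well plates for 48 hours, and percent growth was recorded.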 Values without a mark were called inactive. Activity calls are given as the source filed them. The calls were made as follows: active = growth percent below 10; inactive = the rest.

Turning to `COC1CCC(N2C(=O)CNc3ncc(-c4ccc(C(C)(C)O)nc4)nc32)CC1` (configuration not stated), the growth with SR leukemia was -0.973% (active); in the experiment on RPMI-8226 leukemia, -2.19% (active); with OVCAR-8 ovarian it was 5.09% (active); in the experiment with OVCAR-5 ovarian, 9.72% (active); in the experiment with OVCAR-4 ovarian it was -7.38% (active); with SK-OV-3 ovarian, -27.6% (active). Further, the figures for the growth in the experiment with IGROV1 ovarian, with OVCAR-3 ovarian and in the experiment on NCI/ADR-RES ovarian were -2.9% (active), 8.66% (active) and 3.73% (active), respectively.

On to `Cc1nc(N)sc1-c1ccnc(Nc2ccc(N3CCOCC3)cc2)n1`, for which the growth with SR leukemia was 2.59% (active); in the experiment with RPMI-8226 leukemia it was 31.4%; in the experiment on OVCAR-8 ovarian, 34.2%; in the experiment with OVCAR-5 ovarian, 42.8%; in the experiment with OVCAR-4 ovarian, 53.7%; with SK-OV-3 ovarian it was 8.94% (active). Moreover, the growth in the experiment with IGROV1 ovarian is 12.3%; in the experiment with OVCAR-3 ovarian, 59.6%; in the experiment on NCI/ADR-RES ovarian it was 61.4%.

On to `O=C1NC(=O)[C@@H](c2cn3c4c(cccc24)CCC3)[C@@H]1c1c[nH]c2ccccc12`, for which the growth in the experiment on SR leukemia was 13.8%; in the experiment with RPMI-8226 leukemia it was 22.8%; in the experiment with OVCAR-8 ovarian it was 11.3%; in the experiment on OVCAR-5 ovarian it was 48%; in the experiment with OVCAR-4 ovarian, 55.4%; in the experiment on SK-OV-3 ovarian it was -0.0481% (active). Also, the results for the growth with IGROV1 ovarian, in the experiment with OVCAR-3 ovarian and in the experiment with NCI/ADR-RES ovarian were 27.7%, 18.4% and 9.44% (active), respectively.

On to `Cc1ccc(Nc2nccc(N(C)c3ccc4c(C)n(C)nc4c3)n2)cc1S(N)(=O)=O`, for which the growth in the experiment on SR leukemia is 18%; with RPMI-8226 leukemia it was 20.8%; with OVCAR-8 ovarian it was 20.4%; with OVCAR-5 ovarian it was 9.38% (active); in the experiment on OVCAR-4 ovarian it was 31.3%; in the experiment with SK-OV-3 ovarian it was -1.9% (active). In addition, the growth in the experiment on IGROV1 ovarian was 3.2% (active); with OVCAR-3 ovarian it was 39.9%; with NCI/ADR-RES ovarian, 48.5%.

As for `COc1cc(N2CCC(N(C)C)CC2)ccc1Nc1ncc(Cl)c(Nc2ccccc2P(C)(C)=O)n1`, the growth in the experiment on SR leukemia is 6.79% (active); with RPMI-8226 leukemia it was 27.9%; in the experiment on OVCAR-8 ovarian, 4.01% (active); with OVCAR-5 ovarian, 1.36% (active); with OVCAR-4 ovarian, 18.2%; in the experiment with SK-OV-3 ovarian, -77.7% (active). Also, the growth in the experiment with IGROV1 ovarian was -24.5% (active); in the experiment with OVCAR-3 ovarian, 16.3%; in the experiment on NCI/ADR-RES ovarian, 78.1%.

For `O=C(c1ccc(/C=C/c2n[nH]c3ccccc23)cc1)N1CCNCC1`, the growth with SR leukemia is 5.24% (active); in the experiment on RPMI-8226 leukemia it was 48.9%; in the experiment on OVCAR-8 ovarian, 58.8%; in the experiment with OVCAR-5 ovarian it was 14.4%; in the experiment with OVCAR-4 ovarian, 54.8%; with SK-OV-3 ovarian, 48.5%. Also, the growth was 33.5% in the experiment on IGROV1 ovarian, 66.8% in the experiment on OVCAR-3 ovarian and 82.1% in the experiment on NCI/ADR-RES ovarian.

For the molecule `COc1cc2ncnc(Nc3ccc(F)c(Cl)c3)c2cc1NC(=O)/C=C/CN1CCCCC1`, the growth is -14.5% (active) in the experiment on SR leukemia; -31.2% (active) with RPMI-8226 leukemia; -38.2% (active) in the experiment on OVCAR-8 ovarian; -22% (active) in the experiment on OVCAR-5 ovarian; -57.5% (active) with OVCAR-4 ovarian; -93.5% (active) in the experiment with SK-OV-3 ovarian. The figures for the growth with IGROV1 ovarian, with OVCAR-3 ovarian and in the experiment on NCI/ADR-RES ovarian were -47.7% (active), -83.2% (active) and -55% (active), respectively.

For the molecule `CO[C@H]1C[C@@H]2CC[C@@H](C)[C@@](O)(O2)C(=O)C(=O)N2CCCC[C@H]2C(=O)O[C@H]([C@H](C)C[C@@H]2CC[C@@H](O)[C@H](OC)C2)CC(=O)[C@H](C)/C=C(\C)[C@@H](O)[C@@H](OC)C(=O)[C@H](C)C[C@H](C)\C=C/C=C/C=C/1C`, the growth in the experiment on SR leukemia was 11.5%; in the experiment with RPMI-8226 leukemia it was 23.8%; in the experiment on OVCAR-8 ovarian it was 38.7%; with OVCAR-5 ovarian it was 56.6%; with OVCAR-4 ovarian, 22.9%; in the experiment with SK-OV-3 ovarian, 34.3%. For the same molecule, the values for the growth in the experiment on IGROV1 ovarian, in the experiment on OVCAR-3 ovarian and with NCI/ADR-RES ovarian were 13.8%, 47.6% and 49%, respectively.

With `CC1=CC2c3oc(-c4ccccc4)c(C(=O)c4ccccc4)c3CNC2C=C1` (configuration not stated), the growth in the experiment with SR leukemia was 89.6%; with RPMI-8226 leukemia, 105%; in the experiment on OVCAR-8 ovarian, 83.6%; in the experiment with OVCAR-5 ovarian, 88.8%; in the experiment with OVCAR-4 ovarian it was 117%; in the experiment with SK-OV-3 ovarian it was 83.3%. Further, the values for the growth with IGROV1 ovarian, in the experiment with OVCAR-3 ovarian and in the experiment on NCI/ADR-RES ovarian were 102%, 106% and 94.6%, respectively.

For the molecule `O=C(O)c1ccc(Nc2ncc3c(n2)-c2ccc(Cl)cc2C(c2c(F)cccc2F)=NC3)cc1`, the growth in the experiment with SR leukemia was 24.2%; in the experiment with RPMI-8226 leukemia, 47.7%; in the experiment on OVCAR-8 ovarian it was 43%; in the experiment with OVCAR-5 ovarian, 59.3%; in the experiment on OVCAR-4 ovarian it was 79.6%; with SK-OV-3 ovarian, 59.7%. In addition, the growth in the experiment with IGROV1 ovarian was 41.8%; in the experiment with OVCAR-3 ovarian, 64.5%; with NCI/ADR-RES ovarian it was 55.4%.

On to `Cc1ccc(C(=O)Nc2ccc(CN3CCN(C)CC3)c(C(F)(F)F)c2)cc1C#Cc1cnc2cccnn12`, for which the growth with SR leukemia is -28.2% (active); with RPMI-8226 leukemia it was -45.5% (active); in the experiment with OVCAR-8 ovarian, -95.8% (active); with OVCAR-5 ovarian, -81.9% (active); in the experiment with OVCAR-4 ovarian, -76.2% (active); in the experiment on SK-OV-3 ovarian it was -94% (active). Further, the growth is -65.5% (active) with IGROV1 ovarian, -95.9% (active) in the experiment with OVCAR-3 ovarian and -49.1% (active) with NCI/ADR-RES ovarian.

Take `CC(C)(O)CC(=O)NCCn1ccc2ncnc(Nc3ccc(Oc4cccc(C(F)(F)F)c4)c(Cl)c3)c21`: the growth in the experiment on SR leukemia is 3.05% (active); with RPMI-8226 leukemia it was 11%; in the experiment on OVCAR-8 ovarian it was 3% (active); in the experiment with OVCAR-5 ovarian it was 3.46% (active); in the experiment on OVCAR-4 ovarian, 25.6%; in the experiment on SK-OV-3 ovarian, -21% (active). Further, the figures for the growth with IGROV1 ovarian, with OVCAR-3 ovarian and in the experiment on NCI/ADR-RES ovarian were -42.6% (active), 32.6% and 9.15% (active), respectively.

Turning to `Cc1nc(-c2cn3c(n2)-c2ccc(-c4cnn(C(C)(C)C(N)=O)c4)cc2OCC3)n(C(C)C)n1`, the growth was 30.1% in the experiment with SR leukemia; 39.3% with RPMI-8226 leukemia; 32.9% with OVCAR-8 ovarian; 28.8% with OVCAR-5 ovarian; 62.5% in the experiment on OVCAR-4 ovarian; -22.1% (active) with SK-OV-3 ovarian. Further, the growth in the experiment on IGROV1 ovarian was -10.7% (active); in the experiment on OVCAR-3 ovarian, 24.5%; in the experiment on NCI/ADR-RES ovarian it was 39.2%.
